Assay outcomes deposited in PubChem by National Center for Advancing Translational Sciences (NCATS).
Tau fibril FP: blocks human tau fibril formation measured by polarization; K18 P301L tau heparin fibrillization, Alexa594 FP, 6 h; Potency, µM (top dose mostly 57.7 µM), for the others: at the top dose activity, negative = inhibition, hits mostly inhibitors; actives 0.39% (n = 280,000); P10636; also: potency is read from the fitted curve at half-maximal effect; nearly all actives have a fitted effect of over 55% in size
Target sequence (P10636 561-689 P618L limits assumed): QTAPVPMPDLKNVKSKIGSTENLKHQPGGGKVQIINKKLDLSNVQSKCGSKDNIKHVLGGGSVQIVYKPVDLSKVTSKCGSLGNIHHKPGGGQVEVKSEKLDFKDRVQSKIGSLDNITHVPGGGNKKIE
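Compound effects on tau fibrillization are measured by Alexa 594 fluorescence polarization (ex 555, em 632 nm). K18 P301L tau is used at 15 uM with 0.24 uM labeled tracer, and 20 uM heparin induces aggregation over 6 hr at 37 C.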
USP1-UAF1 inh: inhibitors of human USP1/UAF1 deubiquitinase. recombinant USP1/UAF1, Ub-Rhodamine cleavage fluorescence. actives 0.23% (n = 390,000). Potency, µM (titrated, usually from 57.1 µM), for inactives: at the highest dose activity change, negative = inhibition, hits mostly inhibitors. O94782. AID 743255; also: potency is read from the fitted curve at half-maximal effect; nearly all actives have a fitted effect of over 60% in size
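USP1/UAF1 complex (1 nM) preincubated 15 min at room temperature with compound, then Ub-Rho substrate (150 nM final) added. Kinetic fluorescence at 480/540 nm over 6 reads at 60 s intervals; 50 mM HEPES pH 7.8, 0.5 mM EDTA, 0.1 mg/ml BSA, 1 mM TCEP, 0.01% Tween-20.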
Tau fluor cs: counter-screen for tau fibril formation inhibitors; AID 1463; actives 0.93% (n = 280,000); Potency, µM (series often up to 57.7 µM), for inactives: top-dose activity change, negative = decrease; tau K18 P301L Alexa594 fluorescence, heparin fibrillization; also: potency is read from the fitted curve at half-maximal effect; nearly all actives have a fitted effect of over 55% in size
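Human K18 P301L tau (15 uM unlabeled plus 0.24 uM Alexa 594-labeled, final) in 100 mM sodium acetate pH 7 was mixed with compound and 20 uM heparin and incubated 6 hr at 37 C.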
FBPA coupling cs: counter-screen for Giardia aldolase inhibitors: coupling enzyme system; actives 0.67% (n = 290,000); AID 2472; coupling enzyme system counterscreen, AmpLite Red fluorescence; activity change, negative = inhibition, % at 58.2 µM, hits read low; in the data active = activity change below about -30%
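Counterscreen of the coupled detection system alone, without aldolase: glyceraldehyde-3-phosphate coupling enzymes plus AmpLite Red readout. Compounds at 57.5 uM final, 10 min RT preincubation, 20 min RT reaction, fluorescence 525/598 nm.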
Tau fibril ThT: tau fibrillization inhibition (ThT binding); recombinant tau K18 P301L (four-repeat tau fragment), heparin-induced fibrillization, ThT fluorescence; actives 2.1% (n = 270,000); AID 1460; Potency, µM (series often up to 57.4 µM), for the others: at the highest dose activity, negative = inhibition, usual class: inhibitors; P10636; also: potency is read from the fitted curve at half-maximal effect; nearly all actives have a fitted effect of over 55% in size
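K18 P301L tau (15 uM + 0.24 uM Alexa 594-tagged), heparin 20 uM, NaOAc pH 7, 6 h 37 C; ThT 30 uM, 1 h RT, ex 450/em 510 nm.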
* = called active by the depositor; ? = inconclusive; nt = no result given; [ ] = dose if it differs, or a comment. An excerpt weighted towards active compounds, which were near 2.3% of everything screened. Unless noted, calls follow the shape of the dose curve; as a rule, active = well fitted curve in the direction sought with a large enough effect; inconclusive = small, poorly fitted or top-dose-only effect, or another doubt; inactive = no such curve, though single readings can be large; an effect the other way counts as inactive or inconclusive. % is scaled to controls: 0 for no effect and ±100 for the full control effect.

SMILES | Tau fibril FP | USP1-UAF1 inh | Tau fluor cs | FBPA coupling cs | Tau fibril ThT
CC(C)c1cc2c(c(O)c1O)[C@@]1(C(=O)O)CCCC(C)(C)[C@@H]1CC2 | ? | nt | ? | -43.3* | 14.1µM*
O=[N+]([O-])c1ccc(N2CCOCC2)c2c1no[n+]2[O-] | nt | 9.8% | nt | nt | nt
O=C1C(Cl)=C(Cl)C(=O)C(Cl)=C1Cl | 1.41µM* | nt | 14.1µM*[quencher] | -65.1* | 1.41µM*
COc1ccc(-n2c(O)c(/C=C/C=Nc3ccccc3)c(=O)[nH]c2=O)cc1 | -1.4% | 31.6µM* | 7.6% | -6.0 | 2.0%
CCC1CN2CCC1CC2C(O)c1ccnc2ccccc12 (centres undefined) | 0.0% | nt | -3.6% | 9.8 | 1.8%
O=C(Nc1ccc2nc(-c3cccs3)c(-c3cccs3)nc2c1)NC1CC1 | 22.4µM* | -6.2% | ? | -0.6 | ?
O=C1NC(=O)N(Cc2ccccc2)C(=O)/C1=C\N1CCCc2ccccc21 | 9.8% | -17.9% | 4.2% | -6.6 | -0.2%
Fc1ccc(C(OCCN2CCN(C/C=C/c3ccccc3)CC2)c2ccc(F)cc2)cc1 | 3.5% | nt | -21.0% | nt | ?
Cc1ccc(N)c(C)c1 | nt | -23.2% | nt | nt | nt
CC(=O)c1cccc(NC(=O)CSc2ncc3c(n2)-c2cc(Cl)ccc2N(Cc2ccccc2)S3(=O)=O)c1 | ? | -15.9% | ? | nt | ?
CN1C(=O)NC(=O)/C(=C\c2ccc([N+](=O)[O-])o2)C1=O | ? | ? | -20.9% | -19.0 | 28.2µM*
CCN1C(=O)c2ccccc2Sc2ccc(NC(=O)Nc3ccc(Br)c(C)c3)cc21 | 15.8µM* | -25.6% | ? | nt | 13.9%
O=C1NC(=O)C(=CN2CCc3ccccc32)C(=O)N1 | ? | -24.0% | -19.7% | -20.2 | 10µM*
CC(N)[C@@H](O)c1ccccc1 (some centres undefined) | -3.9% | nt | -0.3% | 0.3 | 0.2%
Cc1cc(-c2nc3ccccc3s2)ccc1NC(=O)c1cc(Cl)ccc1Cl | -2.5% | 0.1% | -12.3% | nt | ?
O=[N+]([O-])c1ccc(N2CCCNCC2)c2ncccc12 | 0.8% | -9.2% | -3.6% | -7.0 | ?
CCOc1ccc(NC(=O)c2cc3c(C)nn(-c4ccccc4)c3s2)cc1 | ? | -3.0% | ? | nt | -8.7%
Nc1ccc2nonc2c1[N+](=O)[O-] | 2.8% | 31.6µM* | -3.0% | -15.8 | -10.8%
O=C(NCCSc1c(-c2ccccc2)[nH]c2ccccc12)c1ccc(S(=O)(=O)N2CCOCC2)cc1 | ? | -22.0% | 6.31µM*[quencher] | nt | -9.2%
CSc1nc(N)c(N=Nc2ccc([As](=O)(O)O)cc2)c(=O)[nH]1 | -8.5% | -13.1% | ? | 1.4 | 20µM*
COCCNC(=O)c1c(N)n(Cc2ccco2)c2nc3ccccc3nc12 | 2.3% | -21.5% | ? | 0.2 | ?
CCOC(=O)c1ccc(N2CCN(c3ccccc3F)CC2)c(NC(=O)Nc2ccc(Cl)c(Cl)c2)c1 | ? | -6.3% | -19.0% | nt | 9.9%
O=[N+]([O-])c1ccc(Sc2nc3ccccc3o2)c([N+](=O)[O-])c1 | ? | -21.9% | 8.91µM*[quencher] | -8.2 | 14.1µM*
CN(C)c1ccc(CN2CCc3nc(N4CCN(c5ccccn5)CC4)ncc3C2)cc1 | 0.9% | -15.0% | ? | nt | ?
COC(=O)C[C@]1(C(=O)OC)CN(C#N)N(c2ccc(Cl)cc2)C12c1ccccc1-c1ccccc12 | ? | -5.4% | -19.7% | -0.1 | 14.1µM*
Cc1c(Cl)ccc2sc(N3CCN(C(=O)CCS(=O)(=O)c4ccc(F)cc4)CC3)nc12 | -9.1% | 0.1% | -17.0% | nt | ?
COc1ccc(-c2nc(CSCC(=O)N3CCN(c4ccc(F)cc4)CC3)c(C)o2)cc1 | 6.2% | -4.9% | -17.3% | nt | ?
COc1cccc(C(=O)c2cn(CC(=O)Nc3cc(Cl)c(OC)cc3OC)c3nc(C)ccc3c2=O)c1 | ? | ? | -2.7% | nt | 3.6%
CC(C)[C@]1(NC(=O)[C@@H]2C=C3c4cccc5[nH]cc(c45)C[C@H]3N(C)C2)O[C@@]2(O)C3CCCN3C(=O)[C@H](Cc3ccccc3)N2C1=O (some centres undefined) | -12.2% | nt | -29.2% | -31.8* | ?
